Test results: PubChem BioAssay (NCI)
The panel holds about 83,000 compounds, 20% with a hit somewhere; the sample as a whole holds those more often.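 How to read the values: 0–100, growth inhibition (40 = 60% inhibited); 0, no net growth; -100 to 0, cell death (-40 = 40% of starting cells died; -100 = all dead).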 Unmarked numbers belong to inactive results. Calls of active or inactive are those of the source. How the source made its calls: active means growth percent below 10; inactive means the rest.

The molecules below were run on HCT-116 colon (assay: NCI-60 one-dose screen, 48 h (100 = growth as untreated, 0 = no growth, -100 = all killed)). Conditions: 10 µM unless noted.

Row | Structure (SMILES) | growth
1 | CN(C)c1ccc(/C=C2\Cc3c(F)ccc(Br)c3C2=O)cc1 | 98.5%
2 | COC(=O)C1CN(S(=O)(=O)/N=C2\NC(=O)NC2=C(Cl)Cl)C1 | 111%
3 | c1ccc2c(NCCCn3ccnc3)c3oc4ccccc4c3nc2c1 | 6.12% (active)
4 | Fc1ccc(-c2nc(C(Cl)Cl)nc3cc(-c4ccccc4)nn23)cc1 | 5.36% (active)
5 | N#Cc1c(-c2ccc(F)cc2)nc2c(C#N)c(Nc3ccccc3)nn2c1N | 105%
6 | C#Cc1nc(C2=C(C)C(O)CC2)cs1 (configuration not stated) | 111%
7 | O=C(O)CCCCCN1C(=O)/C(=C/c2ccc(O)c(O)c2)SC1=S | 105%
8 | CCN1CCN(/C(=N\c2sc(-c3ccccc3)nc2-c2ccccc2)c2ccccc2)CC1 | 62.4%
9 | CS(=O)(=O)c1ccc(-c2nc3ccccn3c2/C=N/Nc2nc(-c3ccc(Br)cc3)cs2)cc1 | 101%
10 | CS(=O)(=O)Nc1ccc(-c2nn(-c3ccc(S(C)(=O)=O)cc3)cc2/C=C/C(=O)c2ccc(NC(=O)CO[N+](=O)[O-])cc2)cc1 | 103%
11 | Clc1ccc(-c2cn3cc(Cc4ccc(Cl)c(Cl)c4)sc3n2)cc1 | 54%
12 | CC(O)C(NC(=O)C1CCCN1C(=O)CNC(=O)C1CC(=O)NCC(=O)NC(Cc2c[nH]c3ccccc23)C(=O)NC(Cc2ccc(O)cc2)C(=O)NCC(=O)NC(CO)C(=O)NC(CCC(N)=O)C(=O)NC(Cc2c[nH]c3ccccc23)C(=O)N1)C(=O)NCC(=O)NC(CCC(N)=O)C(=O)NC(CCCNC(=N)N)C(=O)NC(CC(=O)O)C(=O)O (configuration not stated) | 97.4%
13 | O=C(CSc1nccc(=O)[nH]1)Nc1ccc(-c2nc3ccccc3[nH]2)cc1 | 106%
14 | O=c1[nH]c2ccccc2cc1CSc1ccccc1Nc1nccc(-c2ccc(C(F)(F)F)cc2)n1 | 43.4%
15 | CCOC(=O)c1c(Nc2ccccc2)nn2c(N)c(C#N)c(-c3ccc(OC)cc3)nc12 | 77.8%
16 | COc1ccc(C(=O)/C=C/c2ccc(OCc3ccc(Cl)cc3)c(OC)c2)cc1OC | 20.8%
17 | CCCCCCNC(=O)Oc1ccc(/C(=C(/C)c2ccccc2)c2ccc(OCCN3CCCCCC3)cc2)cc1 | 23.8%
18 | Clc1ccc2oc3c(OCCCn4ccnc4)c4ccccc4nc3c2c1 | 28.9%
19 | COc1ccc(-n2c(SCC(=O)Nc3ccc(-c4nc5ccccc5[nH]4)cc3)nc3ccccc3c2=O)cc1 | -39.6% (active)
20 | Cc1cc2nc3c4cc(Cl)ccc4n(CC(=O)NCCN(C)C)c3nc2cc1C | -85.3% (active)
21 | Cc1ccc(-c2nc(C(Cl)Cl)nc3cc(-c4ccccc4)nn23)cc1 | 11.8%
22 | C[C@@H]1CN(c2ccc3ncc(C#Cc4cncc(C(=O)Nc5ccc(CN6CCN(C)CC6)c(C(F)(F)F)c5)c4)n3n2)C[C@H](C)O1 | -71.4% (active)
23 | OC1CCN(CCCOc2c3ccc(Cl)cc3nc3c2oc2ccccc23)CC1 | -34.9% (active)
24 | CC(C)(C)Nc1nc2c(OCCc3ccccc3)cccn2c1-c1cccc(F)c1 | -32.8% (active)
25 | COc1cc(/C=C/C(=O)c2cc(OC)c(OC)c(OC)c2)ccc1OCc1ccccc1 | 6.71% (active)
26 | C#Cc1nc(C2=C(C)C(OC(C)=O)/C(=N/OC(C)=O)C2)cs1 (configuration not stated) | 19.9%
27 | COc1ccc(/C=N/NC(=O)c2[nH]c3ccc(Br)cc3c2-c2ccccc2)s1 | -19.9% (active)
